ChEMBL document CHEMBL1961873, “Compounds: GSK PKIS; Assays: Nanosyn kinase panel” (2012)

molecular target: Macrophage colony-stimulating factor 1 receptor (Homo sapiens) (UniProt P07333); settings: at 0.1 µM
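Note: value reported is the mean inhibition of FMS.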

Chain of Macrophage colony-stimulating factor 1 receptor (Homo sapiens) (P07333 whole entry): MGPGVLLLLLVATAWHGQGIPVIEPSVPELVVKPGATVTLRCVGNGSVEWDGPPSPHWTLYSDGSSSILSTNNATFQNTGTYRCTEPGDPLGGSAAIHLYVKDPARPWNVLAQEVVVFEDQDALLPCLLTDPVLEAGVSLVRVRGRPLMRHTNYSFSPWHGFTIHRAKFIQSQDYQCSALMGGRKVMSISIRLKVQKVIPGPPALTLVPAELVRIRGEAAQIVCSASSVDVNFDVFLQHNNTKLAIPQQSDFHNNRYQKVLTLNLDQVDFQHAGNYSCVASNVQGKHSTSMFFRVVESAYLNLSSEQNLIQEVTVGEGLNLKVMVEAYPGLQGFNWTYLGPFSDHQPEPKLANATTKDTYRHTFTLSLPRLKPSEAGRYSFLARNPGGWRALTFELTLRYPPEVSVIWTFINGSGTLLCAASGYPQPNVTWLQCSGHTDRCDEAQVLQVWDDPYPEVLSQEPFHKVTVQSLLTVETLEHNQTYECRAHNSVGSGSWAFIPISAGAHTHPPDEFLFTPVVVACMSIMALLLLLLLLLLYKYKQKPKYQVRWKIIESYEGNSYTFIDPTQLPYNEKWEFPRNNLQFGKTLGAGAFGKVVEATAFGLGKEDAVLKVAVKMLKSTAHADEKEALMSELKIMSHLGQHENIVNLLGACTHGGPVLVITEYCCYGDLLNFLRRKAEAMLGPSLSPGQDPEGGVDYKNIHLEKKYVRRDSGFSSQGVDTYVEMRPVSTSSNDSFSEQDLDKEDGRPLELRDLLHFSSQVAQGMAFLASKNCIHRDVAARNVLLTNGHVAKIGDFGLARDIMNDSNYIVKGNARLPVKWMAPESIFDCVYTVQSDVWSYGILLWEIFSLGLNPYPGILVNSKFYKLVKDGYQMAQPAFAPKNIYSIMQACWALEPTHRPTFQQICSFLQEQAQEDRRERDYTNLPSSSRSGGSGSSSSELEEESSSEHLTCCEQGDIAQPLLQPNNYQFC

Row | Compound | inhibition [%]
1 | CCn1c(-c2nonc2N)nc2c(C#CC(C)(C)O)nc(OCCNC)cc21 | -0.38
2 | COC(=O)Nc1nc2cc(Oc3ccc(NC(=O)Nc4cccc(Br)c4)cc3)ccc2[nH]1 | 19.9
3 | Nc1nccc(-c2c(-c3ccc(F)cc3)nn3cc(C(F)(F)F)ccc23)n1 | -4.62
4 | CN(C)CCCn1c(-c2nonc2N)nc2cnccc21 | 2.34
5 | COc1cc(Nc2nccc(-c3cnn4ncccc34)n2)cc(OC)c1 | 68.2
6 | C[C@@H](Oc1cc(-n2cnc3ccc(OC[C@@H](O)CO)cc32)sc1C(N)=O)c1ccccc1Cl | 0.22
7 | N#Cc1cccc(Nc2nccc(-c3cnn4ncccc34)n2)c1 | 34.4
8 | COc1cc(/C=N/Nc2ncnc3c2cnn3C(C)C)ccc1O | 8.23
9 | Nc1ccc(C#Cc2cncnc2Nc2ccc(OCc3cccc(F)c3)c(Cl)c2)cc1 | 0.06
10 | Cc1ccc2c(c1)/C(=N/Nc1ccc(S(N)(=O)=O)cc1)C(=O)N2 | 2.64
11 | NC(=O)c1cccc(Nc2nccc(Nc3cccc(F)c3)n2)c1 | 22.1
12 | NS(=O)(=O)c1ccc(NC=C2C(=O)Nc3ccc4ncsc4c32)cc1 | 47.5
13 | Cc1ccc2c(-c3ccnc(Nc4cccc(C(F)(F)F)c4)n3)c(-c3ccccc3)nn2n1 | 1.77
14 | NS(=O)(=O)c1ccc(N/N=C2\C(=O)Nc3ccc(Cl)cc32)cc1 | 3.24
15 | COC(=O)c1cncc(/C=C/c2c(C)cc(O)cc2C)c1 | 6.96
16 | COc1cccc(-n2ncc3c(N/N=C/c4ccc(S(C)(=O)=O)cc4)ncnc32)c1 | 6.39
17 | CN(C)C(=O)O[C@H]1CN[C@H](C#Cc2cc3ncnc(Nc4ccc(OCc5cccc(F)c5)c(Cl)c4)c3s2)C1 | 10.5
